Results reported in PubChem BioAssay AID1159580 (chemical genetic matrix, 2015).
Hit rate of the full screen: of about 5,500 compounds, about 2,000 (36%) were called active. Not shown: some 18% with an inconclusive outcome. Rule as the data show it: active = normalized growth mostly below about 0.91 (no sharp cut-off); inconclusive = no clear call, values can overlap the other calls; inactive = mostly above about 0.92. Some of the results follow.

Test: chemical genetic growth profiling, strain panel (AID 1159580);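 also: tested at 20 µM; growth read once vehicle control cultures reached saturation at 30 °C; 1 = growth at the plate median or of vehicle wells; lower values mean less growth of the strain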
Conditions: growth OD

Measured: normalized growth

COC(C)(C)CCC[C@H](C)C/C=C/C(C)=C/C(=O)OC(C)C
inactive: S. cerevisiae deletion strains, locus YJR075W, strain HOC1, hits give low values 1.02 | S. cerevisiae deletion strains, locus YKL009W, strain mrt4, hits give low values 0.979 | S. cerevisiae deletion strains, locus YKL068W, hits give low values 1.01 | S. cerevisiae deletion strains, locus YKL085W, strain MDH1 (second series), hits give low values 1 | S. cerevisiae deletion strains, locus YKL085W, strain MDH1, hits give low values 1 | S. cerevisiae deletion strains, locus YKL160W, strain elf1, hits give low values 1.02 | S. cerevisiae deletion strains, locus YKL190W, strain CNB1, hits give low values 0.985 | S. cerevisiae deletion strains, locus YKR001C, strain vps1, hits give low values 1.03 | S. cerevisiae deletion strains, locus YKR026C, strain gcn3, hits give low values 1.02 | S. cerevisiae deletion strains, locus YKR091W, strain srl3, hits give low values 1.02 | S. cerevisiae deletion strains, locus YLL001W, strain dnm1, hits give low values 1.01 | S. cerevisiae deletion strains, locus YLL026W, hits give low values 1.01 | S. cerevisiae deletion strains, locus YLL041C, strain sdh2, hits give low values 1 | S. cerevisiae deletion strains, locus YLR027C, strain aat2, hits give low values 1.01 | S. cerevisiae deletion strains, locus YLR039C, strain RIC1, hits give low values 1.04 | S. cerevisiae deletion strains, locus YLR058C, strain SHM2, hits give low values 1 | S. cerevisiae deletion strains, locus YLR102C, strain apc9, hits give low values 1.02 | S. cerevisiae deletion strains, locus YLR113W, strain HOG1, hits give low values 0.971 | S. cerevisiae deletion strains, locus YLR221C, strain rsa3, hits give low values 0.973 | S. cerevisiae deletion strains, locus YLR258W, strain gsy2, hits give low values 1.03 | S. cerevisiae deletion strains, locus YLR262C, strain YPT6 (second series), hits give low values 0.953 | S. cerevisiae deletion strains, locus YLR262C, strain YPT6, hits give low values 1.06 | S. cerevisiae deletion strains, locus YLR268W, strain sec22, hits give low values 1.05 | S. cerevisiae deletion strains, locus YLR320W, strain mms22, hits give low values 0.992 | S. cerevisiae deletion strains, locus YLR330W, strain CHS5, hits give low values 1.01 | S. cerevisiae deletion strains, locus YLR342W, strain FKS1 (second series), hits give low values 1.02 | S. cerevisiae deletion strains, locus YLR342W, strain FKS1, hits give low values 1.01 | S. cerevisiae deletion strains, locus YLR357W, strain rsc2, hits give low values 1.01 | S. cerevisiae deletion strains, locus YLR370C, strain arc18, hits give low values 0.997 | S. cerevisiae deletion strains, locus YLR371W, strain rom2, hits give low values 1.04 | S. cerevisiae deletion strains, locus YLR384C, strain iki3, hits give low values 1 | S. cerevisiae deletion strains, locus YLR418C, strain cdc73, hits give low values 1.05 | S. cerevisiae deletion strains, locus YML016C, strain PPZ1, hits give low values 1.02 | S. cerevisiae deletion strains, locus YML032C, strain rad52, hits give low values 1.03 | S. cerevisiae deletion strains, locus YML120C, strain ndi1, hits give low values 1.01 | S. cerevisiae deletion strains, locus YML124C, strain tub3, hits give low values 1.03 | S. cerevisiae deletion strains, locus YMR058W, strain fet3, hits give low values 1.01 | S. cerevisiae deletion strains, locus YMR078C, strain ctf18, hits give low values 1.02 | S. cerevisiae deletion strains, locus YMR125W, strain sto1, hits give low values 1.02 | S. cerevisiae deletion strains, locus YMR129W, hits give low values 1.01 | S. cerevisiae deletion strains, locus YMR205C, strain PFK2, hits give low values 0.979 | S. cerevisiae deletion strains, locus YMR223W, strain ubp8, hits give low values 1.02 | S. cerevisiae deletion strains, locus YMR231W, strain pep5, hits give low values 1.03 | S. cerevisiae deletion strains, locus YMR263W, strain SAP30, hits give low values 1.01 | S. cerevisiae deletion strains, locus YMR307W, strain GAS1, hits give low values 1 | S. cerevisiae deletion strains, locus YNL067W, strain RPL9B, hits give low values 1.01 | S. cerevisiae deletion strains, locus YNL071W, strain lat1, hits give low values 1.01 | S. cerevisiae deletion strains, locus YNL128W, strain TEP1, hits give low values 1.01 | S. cerevisiae deletion strains, locus YNL153C, strain GIM3, hits give low values 1.01 | S. cerevisiae deletion strains, locus YNL183C, strain NPR1, hits give low values 0.891 | S. cerevisiae deletion strains, locus YNL209W, strain ssb2, hits give low values 0.998 | S. cerevisiae deletion strains, locus YNL233W, strain BNI4, hits give low values 1.02 | S. cerevisiae deletion strains, locus YNL248C, strain rpa49, hits give low values 0.996 | S. cerevisiae deletion strains, locus YNL250W, strain rad50, hits give low values 1.03 | S. cerevisiae deletion strains, locus YNL271C, strain bni1, hits give low values 1.03 | S. cerevisiae deletion strains, locus YNL298W, strain CLA4, hits give low values 1.03 | S. cerevisiae deletion strains, locus YNL307C, strain MCK1, hits give low values 1.04 | S. cerevisiae deletion strains, locus YNL322C, strain KRE1 (second series), hits give low values 1.05 | S. cerevisiae deletion strains, locus YNL322C, strain KRE1, hits give low values 1 | S. cerevisiae deletion strains, locus YNR049C, strain mso1, hits give low values 1.02 | S. cerevisiae deletion strains, locus YNR052C, strain pop2, hits give low values 1.02 | S. cerevisiae deletion strains, locus YOL006C, strain TOP1, hits give low values 1.07 | S. cerevisiae deletion strains, locus YOL012C, strain htz1 1.31 | S. cerevisiae deletion strains, locus YOL147C, strain pex11, hits give low values 1.02 | S. cerevisiae deletion strains, locus YOR001W, strain rrp6, hits give low values 0.987 | S. cerevisiae deletion strains, locus YOR061W, strain CKA2, hits give low values 1.01 | S. cerevisiae deletion strains, locus YOR069W, strain VPS5, hits give low values 1 | S. cerevisiae deletion strains, locus YOR070C, strain gyp1, hits give low values 0.993 | S. cerevisiae deletion strains, locus YOR080W, strain dia2, hits give low values 1.02 | S. cerevisiae deletion strains, locus YOR083W, strain WHI5, hits give low values 1.01 | S. cerevisiae deletion strains, locus YOR106W, strain vam3, hits give low values 0.948 | S. cerevisiae deletion strains, locus YOR136W, strain idh2, hits give low values 1.02 | S. cerevisiae deletion strains, locus YOR144C, strain elg1, hits give low values 1.02 | S. cerevisiae deletion strains, locus YOR184W, strain ser1, hits give low values 1.04 | S. cerevisiae deletion strains, locus YOR231W, strain MKK1, hits give low values 0.984 | S. cerevisiae deletion strains, locus YOR265W, strain rbl2, hits give low values 1.03 | S. cerevisiae deletion strains, locus YOR270C, strain vph1, hits give low values 0.931 | S. cerevisiae deletion strains, locus YOR290C, strain snf2, hits give low values 1.08 | S. cerevisiae deletion strains, locus YOR316C, strain cot1, hits give low values 1.02 | S. cerevisiae deletion strains, locus YPL051W, strain arl3, hits give low values 1 | S. cerevisiae deletion strains, locus YPL055C, strain LGE1, hits give low values 1.01 | S. cerevisiae deletion strains, locus YPL078C, strain atp4, hits give low values 1 | S. cerevisiae deletion strains, locus YPL106C, strain sse1, hits give low values 1.05 | S. cerevisiae deletion strains, locus YPL240C, strain hsp82, hits give low values 1.01 | S. cerevisiae deletion strains, locus YPL241C, strain CIN2, hits give low values 0.999 | S. cerevisiae deletion strains, locus YPL256C, strain CLN2, hits give low values 0.992 | S. cerevisiae deletion strains, locus YPR119W, strain clb2, hits give low values 1.02 | S. cerevisiae deletion strains, locus YPR141C, strain kar3, hits give low values 1.03 | S. cerevisiae deletion strains, locus YPR163C, strain tif3, hits give low values 1.04 | S. cerevisiae deletion strains, locus YPR167C, strain met16, hits give low values 1.02 | S. cerevisiae deletion strains, strain wtn01, hits give low values 1.05 | S. cerevisiae strains, strain wild type, hits give low values 1.01
